Experimental data taken from PubChem BioAssay (Tox21).
Several values for one entry are separate records, joined by “and”; a condition that tells them apart may be missing. Equal values may be shown once. Results filed as inconclusive are left out. Entries that show only a call come without a potency. Activity calls are given as the source filed them. The call rests on the fitted dose curve.

Assay: qHTS assay for small molecule disruptors of the mitochondrial membrane potential - cell viability (AID 720634); further: nearly all actives have a fitted effect of over 20% in size
Settings: HepG2 viability, ATP luminescence (CellTiter-Glo), 1 h; series mostly up to 83.2 µM
Excerpt: U.S. Tox21 Program National Center for Advancing Translational Sciences [NCATS] NIH Chemical Genomics Center [NCGC] U.S. Environmental Protection Agency [EPA] National Institutes of Environmental Health Sciences [NIEHS] National Toxicology Program [NTP] U.S. Food and Drug Administration [FDA] Tox21 Assay Overview: Mitochondrial membrane potential (MMP), one of the parameters for mitochondrial function, is generated by mitochondrial electron transport chain that creates an electrochemical gradient by a series of redox reactions. This gradient drives the synthesis of ATP, a crucial molecule for various cellular processes. Measuring MMP in living cells is commonly used to assess the effect of chemicals on mitochondrial function; decreases in MMP can be detected using lipophilic cationic fluorescent dyes. […] The dye accumulates in the mitochondria of healthy cells as aggregates, with red fluorescence. The mitochondrial potential decreases and the dye could not accumulate in the mitochondria and remains in the cytoplasm in monomers, with green fluorescence. In addition to the mitochondrial potential assay, these cells were also used to test the cytotoxicity by determining the cell viability in the culture based on the quantitation of ATP present. The cytotoxicity was measured in the same assay well of MMP assay.
Tox21 Assay Protocol Summary: 2,000 HepG2 cells in 5 uL/well were dispensed into black, clear-bottom 1536-well plates using a Multidrop Combi (Thermo Scientific) dispenser. The assay plates were incubated for an overnight at 37 C to allow cells to attach to the wells, followed by the transfer of 23 nL compound or DMSO vehicle by a pin tool (Kalypsys). The plates were incubated for 1 hr at 37 C and 5% CO2, followed by the addition of 5 uL of 2X m-MPI dye into each well using Flying Reagent Dispenser (Aurora Discovery) and then CellTiter-Glo reagent was added at 4 uL/well and incubated 30 min at room temperature. Then luminescence intensity was quantified on a ViewLux CCD-based plate reader.
Potency means the concentration at half of the fitted maximal effect.

| SMILES | Potency |
| --- | --- |
| COC(=O)/C=C/c1ccccc1 | inactive |
| N[C@@H]1CONC1=O | inactive |
| OCC(CO)N[C@H]1C[C@](O)(CO)[C@@H](O)[C@H](O)[C@H]1O | inactive |
| CCN(CC)C(=S)SSC(=S)N(CC)CC | inactive |
| C=CS(=O)(=O)O | inactive |
| CC(C)CCCCCCc1ccc(O)cc1 | 6.22 µM (active) and 61.1 µM (active) |
| CN1C(=O)c2ccc([N+](=O)[O-])cc2C1=O | inactive |
| O=c1n(CC2CO2)c(=O)n(CC2CO2)c(=O)n1CC1CO1 (stereo not given) | inactive |
| CCC(CO)(CO)COCC(CC)(CO)CO | inactive |
| CCN(CC)C(=O)Nc1ccc(OCC(O)CNC(C)(C)C)c(C(C)=O)c1 (stereo not given) | inactive |
| C=C(C)C(=O)O | inactive |
| c1ccc2n[nH]nc2c1 | inactive |
| CC[C@@H](N)CO | inactive |
| CCCCCC(=O)O[C@]1(C(C)=O)CC[C@H]2[C@@H]3CCC4=CC(=O)CC[C@]4(C)[C@H]3CC[C@@]21C | inactive |
| CC(=O)O[C@]1(C(C)=O)CC[C@H]2[C@@H]3C[C@H](C)C4=CC(=O)CC[C@]4(C)[C@H]3CC[C@@]21C | inactive |
| NNCCc1ccccc1 | inactive |
| COc1ccc(CCN2CCC(Nc3nc4ccccc4n3Cc3ccc(F)cc3)CC2)cc1 | 49.6 µM (active) |
| O=C1NCC2(CCN(CCc3ccccc3)CC2)O1 | inactive |
| O=C(O[C@@H]1Cc2c(O)cc(O)cc2O[C@@H]1c1cc(O)c(O)c(O)c1)c1cc(O)c(O)c(O)c1 | inactive |
| CC1COC(=O)O1 (stereo not given) | inactive |

| SMILES | Potency |
| --- | --- |
| Nc1nc2ccccc2[nH]1 | inactive |
| CC(=O)N[C@@H](CS)C(=O)O | inactive |
| CC1=C(C=O)C(C)(C)CC=C1 | inactive |
| COc1cc(C(=S)N2CCOCC2)ccc1O | inactive |
| CC(C)CCOCc1ccccc1 | inactive |
| CCCCCCCCCCCC[N+](C)(C)C | inactive |
| CC(C)(C)NCC(O)c1cc(O)cc(O)c1 (stereo not given) | inactive |
| c1cnc2cc3c(cc2n1)C1CNCC3C1 | inactive |
| C=CC(=O)OCCCCCCCC | inactive |
| CC(=O)OCC1=C(C(=O)O)N2C(=O)[C@@H](NC(=O)Cc3cccs3)[C@H]2SC1 | inactive |
| CCCCCCCCCCCCCC[P+](CCCC)(CCCC)CCCC | 34.2 µM (active) and 24.3 µM (active) |
| CO[Si](OC)(OC)c1ccccc1 | inactive |
| c1ccc2c(c1)-c1cccc3c1c-2cc1ccccc13 | 17.2 µM (active) |
| Cc1scc2c1N(C(=O)CN1CCN(C)CC1)c1ccccc1NC2=O | inactive |
| Oc1ccc(Cl)cc1Cc1cc(Cl)ccc1O | 6.68 µM (active) and 221 nM (active) |
| C=CC(=O)OCCCCCCOC(=O)C=C | inactive |
| CCN(CC)CCOc1ccc(/C(=C(\Cl)c2ccccc2)c2ccccc2)cc1 | inactive |
| C=C(C)C1CC=C(C)C(OC(C)=O)C1 (stereo not given) | inactive |
| CC(C)(O)CCC(C)(C)O | inactive |
| O=C(Oc1ccccc1)c1ccccc1O | inactive |
